# Several values for one entry are separate records, joined by “and”; a condition that tells them apart may be missing. Equal entries are not always repeated. Screen size: about 360,000 compounds; about 3,000 (0.83%) were called active. Rule as the data show it: active = inhibition above about 50%; inactive = the rest. The sample as a whole holds a higher share of actives than the screen did. Some structures have more than one record in an assay (separate samples or runs), and their calls can disagree.
# Target: DNA (cytosine-5)-methyltransferase 1 (Homo sapiens) (UniProt P26358)
# Assay: human DNMT1 methyltransferase inhibitors, primary screen, biochemical, molecular beacon, fluorescence, HinP1I cleavage, uHTS (AID 588458)
# Conditions: at 10 µM, stronger effect = higher value
# DNA (cytosine-5)-methyltransferase 1 (Homo sapiens), sequence (P26358 504-1616 limits assumed): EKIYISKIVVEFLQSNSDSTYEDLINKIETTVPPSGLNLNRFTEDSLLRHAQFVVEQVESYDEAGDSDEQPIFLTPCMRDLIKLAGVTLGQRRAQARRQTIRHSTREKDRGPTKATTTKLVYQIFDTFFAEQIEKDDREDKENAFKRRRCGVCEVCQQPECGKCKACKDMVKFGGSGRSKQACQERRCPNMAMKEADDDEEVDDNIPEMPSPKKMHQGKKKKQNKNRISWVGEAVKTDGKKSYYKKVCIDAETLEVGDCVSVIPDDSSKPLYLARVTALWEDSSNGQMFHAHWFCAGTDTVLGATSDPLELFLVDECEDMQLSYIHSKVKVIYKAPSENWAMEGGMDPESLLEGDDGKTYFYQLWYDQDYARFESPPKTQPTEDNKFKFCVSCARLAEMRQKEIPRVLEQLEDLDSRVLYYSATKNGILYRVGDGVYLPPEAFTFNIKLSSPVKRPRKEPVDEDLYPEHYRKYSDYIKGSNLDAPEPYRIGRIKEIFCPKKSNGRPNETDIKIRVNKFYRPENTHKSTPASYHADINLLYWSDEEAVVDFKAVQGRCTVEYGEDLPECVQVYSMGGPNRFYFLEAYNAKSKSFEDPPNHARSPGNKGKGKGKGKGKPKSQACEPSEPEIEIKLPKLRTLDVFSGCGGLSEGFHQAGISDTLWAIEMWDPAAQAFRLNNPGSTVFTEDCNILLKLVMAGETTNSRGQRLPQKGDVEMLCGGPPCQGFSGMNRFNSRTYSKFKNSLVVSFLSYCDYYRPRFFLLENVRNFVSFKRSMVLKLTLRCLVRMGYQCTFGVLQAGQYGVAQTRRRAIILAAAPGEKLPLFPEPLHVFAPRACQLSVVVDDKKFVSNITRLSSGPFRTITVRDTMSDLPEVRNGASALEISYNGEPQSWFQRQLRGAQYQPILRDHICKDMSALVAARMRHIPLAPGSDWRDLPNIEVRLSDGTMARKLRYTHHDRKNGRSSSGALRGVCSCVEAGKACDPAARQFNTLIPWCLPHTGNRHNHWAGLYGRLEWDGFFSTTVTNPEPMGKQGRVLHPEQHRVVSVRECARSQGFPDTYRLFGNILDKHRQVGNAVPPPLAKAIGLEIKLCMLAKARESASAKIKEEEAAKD
row,SMILES,inhibition (reported as % activation of signal)
1,O=C(Cc1ccc([N+](=O)[O-])cc1)NCCS(=O)(=O)N1CCN(c2ccccc2)CC1,-1.35% (inactive)
2,O=C(CSc1nc2ccccc2c(=O)[nH]1)Nc1nc(-c2ccc(Br)cc2)cs1,93.2% (active)
3,CC(C)(C)c1ccccc1NC(=O)CN1C(=O)NC2(CCCC2)C1=O,1.67% (inactive)
4,CC(C)Oc1ccc(CC(=O)NNC(=S)Nc2ccc(Br)cc2)cc1,-8.54% (inactive)
5,C=CC[C@H](CC(=O)NCCO)C(=O)N[C@@H](COC(=O)[C@@H](CC=C)Cc1ccc(F)cc1)Cc1c[nH]c2ccccc12,-10.1% (inactive)
6,CN(Cc1ccccc1)C(=O)CCC1CCN(C(=O)c2ccco2)CC1,0.12% (inactive)
7,O=C(Oc1ccc(-c2nc(-c3ccccn3)no2)cc1)c1ccccc1,52.9% (active)
8,CCOC(=O)C1CCCN(C(=O)c2ccc(N(C)C)cc2)CC1 (stereo not given),-7.05% (inactive)
9,COc1ccc2c(c1)c(=O)c(C(=O)c1ccc(Cl)cc1)cn2CC(=O)Nc1ccc(F)cc1,59.8% (active)
10,O=C(NCc1cccs1)c1cc(-c2ccccn2)nc2ccc(Br)cc12,18.8% (inactive)
11,CC1(C(=O)NS(=O)(=O)c2ccccc2)CCN1C(=O)Cc1ccc(-c2ccccc2)cc1 (stereo not given),3.68% (inactive)
12,Nc1nc(NCc2ccccc2)n(-c2ccccc2)n1,-0.22% (inactive)
13,O=C(Nc1ccnn1C1CCN(Cc2cccc(OCCO)c2)CC1)C1CCCC1,-0.78% (inactive)
14,Cc1ccc(C)c(-c2nnc(NC(=O)CS(=O)(=O)c3ccccc3)o2)c1,2.2% (inactive)
15,COc1ccccc1NC(=O)Nc1nnc(Cc2ccc(F)cc2)s1,9.56% (inactive)
16,COc1ccccc1CNS(=O)(=O)c1c(C)[nH]c(C)c1C(=O)N1CCCCC1,2.18% (inactive)
17,COc1ccc(OCC(=O)NNC(=O)C2CCC2)cc1,0.09% (inactive)
18,Cc1ccccc1NC(=O)CN1C(=O)N/C(=C\c2cccn2-c2cccc(C(=O)O)c2)C1=O,92.6% (active)
19,CCC[C@@H]1C[C@@]1(CCC)[C@@H](NC(=O)c1ccccc1)c1ccc(C(=O)OC)cc1,-1.36% (inactive)
20,Cc1ccc(N=C2NC(=O)/C(=C/C=C/c3ccco3)S2)cc1C,71.1% (active)
21,COc1cc(-c2nnc(NC(=O)C3=COCCO3)o2)cc(OC)c1OC,0.63% (inactive)
22,N#Cc1ccccc1NC(=O)c1ccc2c(c1)OCO2,2.15% (inactive)
23,N#Cc1ccccc1CN1C(=O)S/C(=C/c2cccn2-c2cccc(C(=O)O)c2)C1=O,102% (active)
24,CCOC(=O)c1c(C)[nH]c(C)c1C(=O)CSc1nc(N)cc(N)n1,-17.2% (inactive)
25,O=C(O)CSc1ccc(S(=O)(=O)N2CCCC2)cn1,-4.98% (inactive)
26,COc1ccc(CC(=O)NCc2nnc(SCC(=O)Nc3ncc(C)s3)n2C)cc1,-1.25% (inactive)
27,COc1ccc(NC(=O)CN(C)C(=O)/C=C/c2cn(Cc3ccccc3)nc2-c2cccnc2)cc1,2.58% (inactive)
28,CCCS(=O)(=O)NC(=O)C1(C)CCN(C(=O)c2sccc2C)C1 (stereo not given),-0.36% (inactive)

row,SMILES,inhibition (reported as % activation of signal)
1,Nc1c(C(=O)O)cnn1-c1ccccc1,-0.06% (inactive)
2,Cc1ccc(C)c(C(O)c2ncc(-c3cccc4ccccc34)[nH]2)c1 (stereo not given),-0.1% (inactive)
3,COc1ccc(-c2[nH][nH]c(=O)c2NC(=O)c2ccc([N+](=O)[O-])cc2)cc1,-19.5% (inactive)
4,CC1CCN(C(=O)COC(=O)CCC(=O)c2cccs2)CC1,0.68% (inactive)
5,CCOC(=O)c1c(NC(=O)Cn2nc(C(F)(F)F)cc2C)sc2c1CCC2,-22.3% (inactive)
6,Cc1onc(-c2ccccc2)c1C(=O)Nc1ccccc1C#N,86.5% (active) and -2.35% (inactive)
7,CCOc1cccc(/C=N/N2C(=O)CSC2=S)c1O,-12.4% (inactive)
8,O=C(NCc1ccncc1)C1CCCN(S(=O)(=O)c2ccc(Br)cc2)C1 (stereo not given),-0.42% (inactive)
9,Cc1nnc(SCC2=C(C(=O)O)N3C(=O)C(NC(=O)Cn4nc(C)c(Cl)c4C)C3SC2)s1 (stereo not given),2.36% (inactive)
10,Cc1cc(NC(=O)C(C)SCC(=O)Nc2cccc(S(=O)(=O)N3CCCCCC3)c2)no1 (stereo not given),3.04% (inactive)
11,CC(C)CCSc1ncnc2c1oc1nc3c(cc12)COC(C)(C)C3,0.16% (inactive)
12,CCOC(=O)c1cccc(NC(=O)C2CCCN(S(=O)(=O)c3cnc[nH]3)C2)c1 (stereo not given),76.5% (active)
13,CCOC1=C2[C@H]([C@H]3C(=O)N(c4ccccc4)C(=O)[C@H]3C1)[C@@H](c1ccccc1)N(S(=O)(=O)c1ccc(C)cc1)[C@H]2c1ccccc1,0.54% (inactive)
14,COc1ccc(C)cc1NC(=O)CCCN1C(=O)NC(C)(C)C1=O,2.66% (inactive)
15,CCCCC(=O)N/N=C(\C)CC(=O)Nc1cc(Cl)ccc1OC,2.33% (inactive)
16,CC(C(=O)NC1CCS(=O)(=O)C1)N1C(=O)/C(=C/c2ccc(Cl)cc2)SC1=S (stereo not given),-2.43% (inactive)
17,C=CC1=C(C(=O)O)N2C(=O)[C@@H](NC(=O)/C(=N\OCC(=O)O)c3csc(N)n3)[C@H]2SC1,81.2% (active)
18,Cc1cc(C)n2nc(C(=O)N(C)C(c3ccccc3)c3ccccc3)nc2n1,2.32% (inactive)
19,O=C(NCCCN1CCOCC1)c1ccccc1NS(=O)(=O)c1ccc(F)cc1,0.01% (inactive)
20,COc1ccc(NC(=O)CCCC2CCCCC2)c(OC)c1,1.18% (inactive)
21,Cc1ccn2c(c1)nc(=O)c1cc(S(=O)(=O)N3CCC(C)CC3)ccc12,2.87% (inactive)
22,CC(=O)c1ccc(NC(=O)c2ccc3c(Cl)c4c(nc3c2)CCCC4)cc1,76.2% (active)
23,O=C(Cn1nnc(-c2ccccc2)n1)N/N=C/c1ccc(-c2ccc(Cl)cc2)o1,59.9% (active)
24,CCOc1cc(CN2CCCC(CO)(Cc3ccc(F)cc3F)C2)ccc1OC (stereo not given),60.8% (active)
25,CCC1(C)Cc2c(sc3[nH]c(=S)n(Cc4ccccc4)c(=O)c23)CO1 (stereo not given),-3.04% (inactive)
26,CCCC/C=C/c1cccc2nncn12,5.75% (inactive)
27,O=C(Nc1ccc(Cl)cc1)c1cccc(OC(=S)N2CCOCC2)c1,0.14% (inactive)

# Source: PubChem BioAssay AID588458 (Sanford-Burnham Center for Chemical Genomics, 2011)
